From PubChem
U2OS ROS induce – inducers of reactive oxygen species in cancer cells; U2OS ROS induction, H2DCF-DA fluorescence; ROS induction (% of piperlongumine), % at 10 µM; 46,000 tested, 2% active; in the data active = ROS induction above about 79%, passing the limit was not always enough; inconclusive = no clear call, values can overlap the other calls;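 also: 0% = DMSO vehicle median and 100% = reference compound median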
NOMO-1 viab – STK33 inhibitor candidate reducing NOMO-1 cell viability; 37,000 tested, 7.5% active; AID 2330; inhibition, % (no concentration beside the values); NOMO-1 AML viability, CellTiter-Glo luminescence, 72 h; in the data active = inhibition above about 80%; inconclusive = no clear call, values can overlap the other calls
* = called active by the depositor; ? = inconclusive; · = not tested or not shown. Only a selection was taken, and hits are over-represented in it overall.

SMILES | U2OS ROS induce | NOMO-1 viab
COc1ccc(C(NC(=O)c2ccccc2)c2ccc3cccnc3c2O)c(OC)c1 (stereo not drawn) | 52.8 | 109.0*
C[C@H](CO)N1C[C@H](C)[C@H](CN(C)Cc2ccc(C(=O)Nc3ccccc3N)cc2)Oc2ccc(NC(=O)Nc3ccc(F)cc3)cc2CC1=O | 57.0 | 126.7*
COc1ccc(CN(C)C[C@H]2OCCCC[C@@H](C)Oc3ccc(NC(=O)CCCCCC(=O)Nc4ccccc4N)cc3C(=O)N([C@H](C)CO)C[C@@H]2C)cc1 | 1.4 | 29.0
COc1ccc(OC(C)C(=O)Nc2cc(OC)cc(OC)c2)cc1 (stereo not drawn) | 15.5 | 35.6
Cc1ccccc1NC(=O)CSc1cc(C)c2ccccc2n1 | · | 10.5
C[C@H]1CN([C@@H](C)CO)C(=O)c2cc(NC(=O)Nc3ccc(C(F)(F)F)cc3)ccc2O[C@H]1CN(C)C(=O)Nc1ccc2c(c1)OCO2 | 31.4 | 42.3
CSC1=N/C(=C\c2ccc(Br)cc2)C(=O)S1 | 17.6 | 130.6*
Cc1cc(C)c2c3c1C1C=CCC1CN3C(C(=O)O)C1CC=CC21 (stereo not drawn) | 5.8 | 115.0*
CC(C)NC(=O)N(C)C[C@H]1Oc2c(NS(=O)(=O)c3ccccc3)cccc2C(=O)N([C@H](C)CO)C[C@H]1C | -7.0 | 7.4
Cc1ccc(C(=O)/C=c2\[nH]c(=O)/c(=C/c3cccnc3)s2)cc1 | 5.6 | ·
COC(=O)c1ccc(Cl)c(NC(=O)CSc2nnc(-c3ccc(Cl)cc3)o2)c1 | · | 13.8
C[C@@H]1CN([C@@H](C)CO)C(=O)c2cc(NS(=O)(=O)c3ccc(F)cc3)ccc2O[C@@H]1CN(C)Cc1ccc(-c2ccccc2)cc1 | 29.4 | 111.4*
O=C1CCCC2=C1C(c1ccccc1Cl)N=C(Nc1nc3ccccc3s1)N2 (stereo not drawn) | 178.2* | 115.5*
Cc1noc(C)c1S(=O)(=O)Nc1ccc2c(c1)C(=O)N([C@@H](C)CO)C[C@H](C)[C@@H](CN(C)Cc1ccc(Cl)c(Cl)c1)O2 | 25.0 | -3.6
C[C@@H]1CN([C@H](C)CO)C(=O)c2cc(NC(=O)CCC(F)(F)F)ccc2O[C@H]1CN(C)Cc1ccc(Oc2ccccc2)cc1 | 22.4 | 85.1*
O=C(CC1Nc2c3ccccc3nc(=S)n2C1=O)NCc1ccccc1 (stereo not drawn) | -1.0 | ·
CC(C)NC(=O)Nc1ccc2c(c1)CC(=O)N([C@H](C)CO)C[C@@H](C)[C@@H](CN(C)Cc1ccc(Cl)c(Cl)c1)O2 | 28.4 | 42.6
COC(=O)C(CC#Cc1ccc2c(c1)[C@]1(C(=O)N2)[C@H](C(=O)NC[C@H](O)c2ccccc2)[C@H]2C(=O)O[C@H](c3ccccc3)[C@H](c3ccccc3)N2[C@@H]1c1ccccc1OCCO)C(=O)OC | 113.1* | ·
C[C@H]1CN([C@@H](C)CO)C(=O)c2cccc(NS(C)(=O)=O)c2O[C@@H]1CN(C)Cc1ccc(-c2ccccc2)cc1 | 97.7* | 12.9
COc1ccc(C2(CNC(=O)c3ccc(OC)c([N+](=O)[O-])c3)CCCC2)cc1OC | 1.5 | 13.7
C[C@@H]1CN([C@H](C)CO)C(=O)c2cc(NS(=O)(=O)c3ccc(Cl)cc3)ccc2O[C@H]1CN(C)Cc1ccccc1 | 6.2 | 10.3
CCC(C)NC(=O)c1ccc(N(CC)CC)cc1 (stereo not drawn) | -13.8 | 27.6
COc1ccc(CN(C)C[C@@H]2Oc3ccc(NC(=O)Nc4c(C)noc4C)cc3C(=O)N([C@H](C)CO)C[C@@H]2C)cc1 | -0.4 | -4.8
CN(C)[C@@H]1C(=O)C(C(N)=O)C(=O)[C@@]2(O)C(=O)C3C(=O)c4c(O)ccc(Cl)c4[C@@H](O)[C@H]3C[C@@H]12 (stereo partly drawn) | -8.3 | 30.5
C[C@H](CO)N1C[C@H](C)[C@H](CN(C)Cc2ccc(C(F)(F)F)cc2)Oc2ccc(NS(C)(=O)=O)cc2CC1=O | -3.0 | 18.7
SMILES | U2OS ROS induce | NOMO-1 viab
C[C@@H]1CCCCO[C@H](CN(C)S(=O)(=O)c2ccc(F)cc2)[C@@H](C)CN([C@H](C)CO)C(=O)c2cc(NC(=O)Nc3ccc(C(F)(F)F)cc3)ccc2O1 | 9.2 | 97.9*
COc1cc(-c2cc(=O)c3c(O)c(OC)c(OC)c(OC)c3o2)cc(OC)c1OC | 99.0* | 11.7
Cc1ccc(C)c(C(Nc2ccccn2)c2cc(Cl)c3cccnc3c2O)c1 (stereo not drawn) | 0.6 | 113.3*
COc1ccc(C2C(C(=O)Nc3cc(OC)c(Cl)cc3OC)=C(C)Nc3ncnn32)c(OC)c1 (stereo not drawn) | 136.4* | -11.7
Cc1nc2ccccc2c(=O)n1/N=C/c1ccc(Cl)c(Cl)c1 | -9.9 | ·
C[C@H]1CN([C@@H](C)CO)C(=O)c2cccc(NC(=O)c3ccc(-c4nccs4)cc3)c2O[C@H]1CN(C)Cc1ccccc1 | 7.6 | 36.5
O=C(COc1ccc([N+](=O)[O-])cc1)Nc1cc(Cl)ccc1O | 6.5 | 54.1
COc1ccc(-c2c(C#N)c(SCC(N)=O)nc(C)c2C(=O)Nc2ccccc2)cc1 | · | 30.3
Cc1oc2c(c1C(=O)NC1CCCC1)C(=O)c1ccccc1C2=O | 102.3* | 140.2*
C[C@H]1CN([C@@H](C)CO)C(=O)c2cccc(NS(=O)(=O)c3cn(C)cn3)c2O[C@H]1CN(C)CC1CCCCC1 | -9.1 | 18.4
